In the library only some 5.3% were active in any assay of this set; here they are far more common.
TDP1 block = blocks human tyrosyl-DNA phosphodiesterase 1; Q9NUW8; recombinant TDP1, AlphaScreen DNA substrate cleavage; Potency, µM (highest dose often 130 µM), hits mostly inhibitors; 350,000 compounds, 0.28% hits; AID 485290; note: nearly all actives have a fitted effect of over 40% in size
Target sequence (Q9NUW8 whole entry, looked up): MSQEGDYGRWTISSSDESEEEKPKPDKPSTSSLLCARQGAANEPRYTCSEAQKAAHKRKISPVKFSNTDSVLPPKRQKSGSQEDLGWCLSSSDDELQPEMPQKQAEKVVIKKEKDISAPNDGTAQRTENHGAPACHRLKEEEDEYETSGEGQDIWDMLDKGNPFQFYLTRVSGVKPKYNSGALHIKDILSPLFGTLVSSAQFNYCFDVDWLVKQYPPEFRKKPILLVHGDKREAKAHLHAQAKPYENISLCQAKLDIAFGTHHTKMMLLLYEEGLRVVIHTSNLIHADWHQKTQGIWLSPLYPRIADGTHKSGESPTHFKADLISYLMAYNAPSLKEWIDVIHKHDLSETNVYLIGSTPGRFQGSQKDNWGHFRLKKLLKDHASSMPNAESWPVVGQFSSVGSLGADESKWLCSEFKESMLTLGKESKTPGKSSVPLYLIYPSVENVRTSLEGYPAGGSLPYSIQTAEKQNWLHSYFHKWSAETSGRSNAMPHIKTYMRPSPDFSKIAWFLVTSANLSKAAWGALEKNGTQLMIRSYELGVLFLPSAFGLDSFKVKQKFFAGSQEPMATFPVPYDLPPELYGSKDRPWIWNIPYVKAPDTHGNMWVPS
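E. coli-derived human Tdp1, 1 nM final. Cpd preinc 15 min RT; substrate 15 nM final, 5 min RT; AS bead mix 10 ug/ml final, 10 min RT. Signal loss = tyrosine-FITC cleavage. No-enzyme wells = max signal.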
HP1b binding inh = HP1-beta chromodomain-methylated histone interaction inhibition; P83916; AlphaScreen HP1-beta / biotin-H3K9me3 peptide binding; Potency, µM (top dose mostly 114 µM), hits mostly inhibitors; 390,000 compounds, 0.56% hits; note: nearly all actives have a fitted effect of over 70% in size
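HP1-beta protein (50 nM final) preincubated 30 min at room temperature with biotinylated H3(1-18)K9me3 peptide (50 nM) in PBS pH 7.4, 0.01% Tween-20, then compound added for 30 min. AlphaScreen streptavidin donor/nickel chelate acceptor beads (10 ug/mL final), 30 min dark, luminescence read.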
Six1-Eya2 inh = blocks human Six1 binding to Eya2; 360,000 compounds, 0.56% hits; AlphaScreen GST-Six1/His-Eya2 binding, biochemical; hits give low values; activity change, % (concentration not given with the values); Q15475+O00167; in the data active = activity change below about -65%; inconclusive = mostly about -30% to -63%
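AlphaScreen luminescence read after one hour at 37 °C in darkness. Pin-transferred compounds met GST-Six1 and His-Eya2 protein (5X stock 250 nM/500 nM) plus glutathione donor and Ni-chelate acceptor beads (5X, 50 ug/mL).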
CtBP-E1A inh = inhibitors of CtBP/E1A interaction; 340,000 compounds, 0.49% hits; AlphaScreen GST-E1A/His-CtBP binding, 1536-well; hits give low values; activity change, % (no concentration beside the values); in the data active = activity change below about -65%; inconclusive = mostly about -30% to -63%
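Homogeneous bead-based format: GST-tagged E1A captured on glutathione donor beads, His-tagged CtBP on nickel acceptor beads; compounds precede bead addition by 2 h at 37 °C.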
JMJD2A Tudor = JMJD2A Tudor domain (human) inhibition; AlphaScreen JMJD2A-Tudor / H3K4me3 peptide binding; Potency, µM (doses to about 114 µM), actives largely listed as inhibitors; 390,000 compounds, 4.4% hits; AID 504339; note: nearly all actives have a fitted effect of over 50% in size
BAZ2B inh = blocks human BAZ2B; 360,000 compounds, 4.4% hits; AlphaScreen BAZ2B-H3K14Ac peptide displacement; Potency, µM (doses to about 114 µM), most hits filed as inhibitors; Q9UIF8; note: nearly all actives have a fitted effect of over 60% in size
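Compounds, titrated to a top concentration of 110 uM, were incubated 30 min at room temperature with preformed BAZ2B/acetyl-K14 H3 peptide complex (50 nM each). Proximity signal was measured by AlphaScreen after 20 min with beads.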
A number is an active result; n = inactive; u = inconclusive; x = no result shown; [ ] = dose if it differs, or a comment. Unless noted, calls come from the whole dose curve; as a rule, active = well fitted inhibition curve with a large enough effect; inconclusive = small, poorly fitted or top-dose-only effect; inactive = no such curve, though single readings can be large or run the other way.

SMILES	TDP1 block	HP1b binding inh	Six1-Eya2 inh	CtBP-E1A inh	JMJD2A Tudor	BAZ2B inh
C=CCC(C)(O)C#Cc1ccccc1 (stereo not drawn)	n	x	x	x	x	x
CN1CCN(C(=S)c2ccc(-c3cccc([N+](=O)[O-])c3)o2)CC1	n	n	n	n	50µM	u
CCOc1cc(/C=N/NC(=O)CN2CCCCC2)ccc1OCc1cccc(Cl)c1	n	n	n	n	n	n
COc1ccc(C)cc1S(=O)(=O)NCC(c1ccc(N(C)C)cc1)N1CCc2ccccc21 (stereo not drawn)	n	u	x	x	14µM	10µM
Cc1cccc2c(N)c3c(nc12)CCCC3 (tested in a mixture with another compound)	n	n	n	n	n	n
CCCCCC(=O)Nc1ccc(NC(=O)c2cc3ccccc3o2)c(OC)c1	n[12.3 µM]	n	x	x	n	n
CCn1c(=S)sc2c(=O)n(CC(=O)Nc3ccccc3C(F)(F)F)c(C)nc21	45µM	n	n	x	n	u
COc1ccc2ccccc2c1-c1sc(Nc2ccccc2)n[n+]1-c1ccc(F)cc1	x	u	n	x	40µM	32µM
O=C(CN1CCCCCC1)N/N=C/c1cccc(Cl)c1Cl	n	u	n	n	10µM	56µM
O=C(C1CCN(S(=O)(=O)c2cnc[nH]2)CC1)N(CCc1ccccc1)Cc1ccccc1	n	n	n	x	n	n
CCCCOC(=O)C(C)Nc1n[nH]c(=S)[nH]c1=O (stereo not drawn)	n	n	n	n	11µM	u
COc1ccccc1NC(=S)NC(=O)/C=C/c1ccco1	n	n	n	n	n	50.1µM
CCN(CC)c1ccc(C(=C2C=CC(=[N+](CC)CC)C=C2)c2ccc(S(=O)(=O)O)cc2S(=O)(=O)[O-])cc1	x	22µM	u	u	u	x
Cc1nc(NC2CCCCC2)c2nc(-c3ccccc3)n(CCN(C)C)c2n1	n	x	x	x	x	x
O=C(NCc1n[nH]c(=S)n1-c1cccc(Cl)c1)c1cccs1	n	u	n	n	20µM	n
COc1cc(/C=N/Nc2ccc(S(N)(=O)=O)cc2[N+](=O)[O-])cc(OC)c1O	n	n	u	x	n	u
Cc1ccc(NC(=O)C(C)C(=O)Nc2ccc(C)cc2)cc1	n	n	n	n	n	x
CCOC(=O)c1c(C)oc2c1c(C(c1cccnc1)N1CCOCC1)c(O)c1ccccc12 (stereo not drawn)	n	u	n	n	79µM	40µM
Fc1cc(F)cc(Nc2nc(NC3CCCC3)nc(C3CO3)n2)c1 (stereo not drawn)	n	x	x	x	n	x
CCOC(=O)Cc1c(C)nc2c(-c3ccccc3)c(-c3ccccc3)[nH]n2c1=O	n	n	-75	u	n	n
CCOCCOC(=O)c1[nH]c2c(c1C)C(=O)CC(c1ccc(OC)c(OC)c1)C2 (stereo not drawn)	x	n	n	n	n	n
CC(=O)Nc1ccc(S(=O)(=O)N2CCN(CC3CC4C=CC3C4)CC2)cc1 (stereo not drawn)	n	u	n	x	6.31µM	35.5µM
COC(=O)c1cc2oc3ccccc3c2n1CC(=O)Nc1ccc(OC)c(OC)c1	n	n	x	x	n	n
CCc1ccc(CN(Cc2ccco2)C(=O)c2ccc(C)cc2)cc1	n	n	x	x	n	n
Cc1ccccc1Cc1c(C)nc2nc(SCC(=O)N(C)c3ccccc3)nn2c1C	n	n	x	x	n	n
SMILES	TDP1 block	HP1b binding inh	Six1-Eya2 inh	CtBP-E1A inh	JMJD2A Tudor	BAZ2B inh
CCC(=O)NC1=C(NC(C)c2ccccc2)C(=O)c2ccccc2C1=O (stereo not drawn)	n	n	n	n	n	u
CCCN(CCC)S(=O)(=O)c1ccc(N2CCCC2=O)c([N+](=O)[O-])c1	n	n	n	n	n	n
COc1ccc(Br)cc1CNC(=O)CN1C(=O)CSc2ccc(S(=O)(=O)N3CCOCC3)cc21	n	n	x	x	n	n
CC[n+]1ccccc1/C=C1\Sc2ccc(C)cc2N1C	x	n	n	n	u	u
NC(CCc1ccccc1)c1csc(Nc2ccccn2)n1 (stereo not drawn)	x	x	-73	-83	x	x
O=C1c2ccccc2NC(c2ccc3c(c2)OCO3)N1Cc1ccco1 (stereo not drawn)	n	n	x	x	n	x
Cc1ccc(/C(O)=C2/C(=O)C(=O)N(CC(=O)O)C2c2ccc([N+](=O)[O-])cc2)cc1 (stereo not drawn)	x	n	n	n	50.1µM	u
Cc1ccc(C)n1-c1cccc(C(=O)O)c1	u	x	x	x	x	7.1µM
Cc1ccccc1OC1C=CC(c2ccccc2)OC1CO (stereo not drawn)	n[21 µM]	x	x	x	x	x
Clc1cccc(OCCN2CCCC2)c1	n	n	n	n	n	n
COc1cc(/C=N/n2c(-c3ccccc3)n[nH]c2=S)ccc1O	n	n	n	n	5.01µM	n
COc1cc(/C=C2\SC(=Nc3ccccc3)N(CCc3c[nH]c4ccccc34)C2=O)ccc1OC(C)C(=O)O (stereo not drawn)	n	u	n	n	56µM	45µM
Cc1ccc(/C=N/n2c(-c3cccs3)n[nH]c2=S)cc1	n	n	u	n	50µM	n
Cc1cccc(-n2c3c(cc(-c4nc(-c5ccc(Cl)cc5)cs4)c2=O)C(=O)CC(C)(C)C3)c1	n	n	x	x	n	n
CCOC(=O)[C@]1(C(NC(=O)OC)c2cccc(F)c2)CCCC1=O (stereo partly drawn)	n[21 µM]	x	x	x	x	x
Oc1ccccc1C=NN=C1c2ccccc2-c2ccccc21	x	45µM	u	n	16µM	x
Cc1ccccc1CNC(=O)C(C)n1nc(C)n2c(cc3occc32)c1=O (stereo not drawn)	n	n	x	x	n	n
CCc1ccc(O)c(C(=O)c2cnc3cc(-c4ccc(C)cc4)nn3c2)c1	n	n	x	x	n	n
O=C(Cn1c2ccccc2c(=O)c2ccccc21)Nc1cccc(F)c1	n	n	n	x	16µM	n
Cc1ccc(NC2=C/C(=N/S(=O)(=O)c3cccs3)c3ccccc3C2=O)cc1C	n	n	n	n	n	u
O=C(Nc1ccc(Cl)cc1)c1cc2c(-c3ccccc3)nn(-c3ccccc3)c2s1	n	n	x	x	n	n
CCOc1ccc(OCCC(=O)OCC(=O)N2CCN(S(=O)(=O)c3ccc(Cl)cc3)CC2)cc1	25.1µM	n	n	n	u	50.1µM
CC(=O)c1ccc(NC(=O)CSc2ccsc2[N+](=O)[O-])cc1	x	n	n	x	u	35µM
O=C(O)C(Cc1cn[nH]n1)=NO	x	u	n	x	7.94µM	25.1µM
CN(C)c1ccc2c(-c3ccccc3)c3ccc(=[N+](C)C)cc-3oc2c1	n	x	x	x	x	x
CCn1cc(C(=O)N2CCN(c3ccc(OC)cc3)CC2)c(=O)c2cc(S(=O)(=O)N(C)C3CCCCC3)ccc21	n	n	x	x	n	x
O=C(COC(=O)c1ccccn1)Nc1cccnc1Cl	n	n	n	n	u	79.4µM
